# Reference: the supplement of paper PMC6555819
# Key:
# Assay in all cases: PBM binding z-score (relative to random genomic background probes); higher = stronger binding; sequences stand for … in GC…GCGATTGACAGCGTAGAATGAAGG
# [1] = test system: RARb homodimer (NR concentration 270 nM)
# Summary of the method: (§1)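 Binding z-scores take random background probes as their reference. They come from custom Agilent 4×180K protein-binding microarrays incubated 1 h with ligand-free nuclear receptor dimers, with antibodies against each partner (one per run) detecting binding. Scanned fluorescence was regression-normalized.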
# [2] = test system: RARg:RXRa (NR concentration 270 nM, RXRa partner concentration 90 nM)
# Summary of the method: as §1
# [3] = test system: RARg homodimer (NR concentration 270 nM)
# Summary of the method: as §1
# [4] = test system: RXRa DBDmut IVT, anti-RXR (DBD mutation: RXRa K156A/R161A, NR concentration 90 nM)
# Summary of the method: as §1
# [5] = test system: RXRa homodimer (NR concentration 180 nM)
# Summary of the method: as §1
# [6] = test system: THRa:RXRa (NR concentration 90 nM, RXRa partner concentration 90 nM)
# Summary of the method: as §1
# [7] = test system: THRa homodimer (NR concentration 90 nM)
# Summary of the method: as §1
# [8] = test system: VDR:RXRa (NR concentration 270 nM, RXRa partner concentration 90 nM)
# Summary of the method: as §1
# [9] = test system: VDR homodimer (NR concentration 270 nM)
# Summary of the method: as §1
sequence,measurement,setting,value
AGTTAAAGTTCAGGACGAGGTAACGTAAAGCACG,PBM binding z-score,[1],3.04
same,PBM binding z-score,[2],4.5
same,PBM binding z-score,[3],4.39
same,PBM binding z-score,[4],3.27
same,PBM binding z-score,[5],2.72
same,PBM binding z-score,[6],3.85
same,PBM binding z-score,[7],1.96
same,PBM binding z-score,[8],3.01
same,PBM binding z-score,[9],2.43
ACGAGCAGGCCAAGTTTGGGTCACTCAAACAAAG,PBM binding z-score,[1],2.28
same,PBM binding z-score,[2],2.29
same,PBM binding z-score,[3],1.45
same,PBM binding z-score,[4],-0.315
same,PBM binding z-score,[5],0.708
same,PBM binding z-score,[6],2.59
same,PBM binding z-score,[7],1.04
same,PBM binding z-score,[8],0.614
same,PBM binding z-score,[9],0.234
CATACTGGGCCATCAGGTCATTGATATCAACGTT,PBM binding z-score,[1],2.78
same,PBM binding z-score,[2],2.53
same,PBM binding z-score,[3],2.08
same,PBM binding z-score,[4],0.904
same,PBM binding z-score,[5],1.61
same,PBM binding z-score,[6],3.29
same,PBM binding z-score,[7],3.27
same,PBM binding z-score,[8],2.28
same,PBM binding z-score,[9],2.38
ACTATTATTTGACTTAGGGCAACCGATACGACGC,PBM binding z-score,[1],1.2
same,PBM binding z-score,[2],1.18
same,PBM binding z-score,[3],1.35
same,PBM binding z-score,[4],1.24
same,PBM binding z-score,[5],0.818
same,PBM binding z-score,[6],1.18
same,PBM binding z-score,[7],1.52
same,PBM binding z-score,[8],0.993
same,PBM binding z-score,[9],1.41
CCTGCTAGGTCAATGGTCAGCCAAAGCAGCTCGC,PBM binding z-score,[1],3.05
same,PBM binding z-score,[2],3.38
same,PBM binding z-score,[3],4.35
same,PBM binding z-score,[4],1.48
same,PBM binding z-score,[5],2.23
same,PBM binding z-score,[6],2.06
same,PBM binding z-score,[7],0.619
same,PBM binding z-score,[8],0.672
same,PBM binding z-score,[9],-0.16
ATCTCTAGCTAAGACTCAGTTCAGTGAAGAACGC,PBM binding z-score,[1],0.502
same,PBM binding z-score,[2],0.00118
same,PBM binding z-score,[3],-0.132
same,PBM binding z-score,[4],0.313
same,PBM binding z-score,[5],0.0167
same,PBM binding z-score,[6],0.338
same,PBM binding z-score,[7],0.471
same,PBM binding z-score,[8],0.552
same,PBM binding z-score,[9],1.11
CTCGAAACGTCGGTTGAGGTGAGTATACGGATAA,PBM binding z-score,[1],-0.165
same,PBM binding z-score,[2],0.0462
same,PBM binding z-score,[3],0.0959
same,PBM binding z-score,[4],-0.0246
same,PBM binding z-score,[5],-0.0266
same,PBM binding z-score,[6],2.55
same,PBM binding z-score,[7],1.2
same,PBM binding z-score,[8],-0.213
same,PBM binding z-score,[9],-0.242
ACTAGTTGGTCAGCTCAGGTCACACACAATTCGG,PBM binding z-score,[1],3.56
same,PBM binding z-score,[2],2.3
same,PBM binding z-score,[3],2.88
same,PBM binding z-score,[4],0.763
same,PBM binding z-score,[5],1.93
same,PBM binding z-score,[6],4.66
same,PBM binding z-score,[7],4.32
same,PBM binding z-score,[8],2.23
same,PBM binding z-score,[9],1.46
TCTGCTAGGCCAGTTGGTCAGCTAACGAGCTGCC,PBM binding z-score,[1],-0.0493
same,PBM binding z-score,[2],-0.411
same,PBM binding z-score,[3],-0.212
same,PBM binding z-score,[4],-0.198
same,PBM binding z-score,[5],-0.79
same,PBM binding z-score,[6],-0.845
same,PBM binding z-score,[7],-1.4
same,PBM binding z-score,[8],-0.797
same,PBM binding z-score,[9],-1.5
ATATGTAGGTTATCGGGGCATTCAGTTTGCGCAT,PBM binding z-score,[1],1.53
same,PBM binding z-score,[2],1.3
same,PBM binding z-score,[3],1.24
same,PBM binding z-score,[4],1.35
same,PBM binding z-score,[5],1.25
same,PBM binding z-score,[6],1.49
same,PBM binding z-score,[7],1.4
same,PBM binding z-score,[8],2.27
same,PBM binding z-score,[9],2.14
CCTCGGAGGACAGAAGGTCAGTGCTGTCCGCTTT,PBM binding z-score,[1],3.69
same,PBM binding z-score,[2],3.14
same,PBM binding z-score,[3],3.23
same,PBM binding z-score,[4],0.236
same,PBM binding z-score,[5],1.25
same,PBM binding z-score,[6],1.88
same,PBM binding z-score,[7],-0.0278
same,PBM binding z-score,[8],0.863
same,PBM binding z-score,[9],0.261
TCTTGGAGGACACGAAAGGTCAGAGCTCGACATC,PBM binding z-score,[1],4.63
same,PBM binding z-score,[2],5.1
same,PBM binding z-score,[3],5.47
same,PBM binding z-score,[4],1.26
same,PBM binding z-score,[5],4.25
same,PBM binding z-score,[6],3.89
same,PBM binding z-score,[7],1.31
same,PBM binding z-score,[8],3.58
same,PBM binding z-score,[9],1.48
TAGCCTAGGTCAGATCCGGCCAGTATACGCTATA,PBM binding z-score,[1],2.26
same,PBM binding z-score,[2],2.41
same,PBM binding z-score,[3],3.5
same,PBM binding z-score,[4],-0.288
same,PBM binding z-score,[5],1.41
same,PBM binding z-score,[6],3.4
same,PBM binding z-score,[7],0.0339
same,PBM binding z-score,[8],0.403
same,PBM binding z-score,[9],-0.271
AGAACGAGGGCAATGAGTTGGTAGCACGGGTGGC,PBM binding z-score,[1],0.799
same,PBM binding z-score,[2],0.857
same,PBM binding z-score,[3],1.09
same,PBM binding z-score,[4],1.47
same,PBM binding z-score,[5],0.619
same,PBM binding z-score,[6],0.555
same,PBM binding z-score,[7],-0.125
same,PBM binding z-score,[8],4.09
same,PBM binding z-score,[9],1.98
TAGCCTAGGTCATTGGCCAGTATACCACGCGAAC,PBM binding z-score,[1],2.76
same,PBM binding z-score,[2],3.66
same,PBM binding z-score,[3],3.92
same,PBM binding z-score,[4],1.68
same,PBM binding z-score,[5],3.22
same,PBM binding z-score,[6],2.66
same,PBM binding z-score,[7],0.992
same,PBM binding z-score,[8],2.18
same,PBM binding z-score,[9],1.26
TCTTGTAGATCAACAGGAGGTTAAGAGAGATCGA,PBM binding z-score,[1],0.58
same,PBM binding z-score,[2],1.1
same,PBM binding z-score,[3],0.453
same,PBM binding z-score,[4],0.0129
same,PBM binding z-score,[5],0.887
same,PBM binding z-score,[6],1.01
same,PBM binding z-score,[7],-0.746
same,PBM binding z-score,[8],0.733
same,PBM binding z-score,[9],-0.539
ACTCAAAGTTCATCTAGGTAACGTAAGATATGCT,PBM binding z-score,[1],4.25
same,PBM binding z-score,[2],5.51
same,PBM binding z-score,[3],6.3
same,PBM binding z-score,[4],4.87
same,PBM binding z-score,[5],4.62
same,PBM binding z-score,[6],3.37
same,PBM binding z-score,[7],0.619
same,PBM binding z-score,[8],4.98
same,PBM binding z-score,[9],5.89
AGAACGCGGGCAATGAGTTGATAGCACGGGTGGC,PBM binding z-score,[1],-0.332
same,PBM binding z-score,[2],0.0304
same,PBM binding z-score,[3],0.194
same,PBM binding z-score,[4],-0.0914
same,PBM binding z-score,[5],0.299
same,PBM binding z-score,[6],-0.395
same,PBM binding z-score,[7],-1.04
same,PBM binding z-score,[8],1.56
same,PBM binding z-score,[9],0.678
CGTCCAAGGTCAATGCTAGGTTAGTGAAAGCATT,PBM binding z-score,[1],2.54
same,PBM binding z-score,[2],6.12
same,PBM binding z-score,[3],6.16
same,PBM binding z-score,[4],3.86
same,PBM binding z-score,[5],4.75
same,PBM binding z-score,[6],3.91
same,PBM binding z-score,[7],2.27
same,PBM binding z-score,[8],4.02
same,PBM binding z-score,[9],2.58
ATCTCTAGGTAAAGTTCAGTGCAAGATCGATAGA,PBM binding z-score,[1],2.68
same,PBM binding z-score,[2],2.49
same,PBM binding z-score,[3],2.87
same,PBM binding z-score,[4],1.39
same,PBM binding z-score,[5],1.4
same,PBM binding z-score,[6],1.5
same,PBM binding z-score,[7],0.256
same,PBM binding z-score,[8],1.87
same,PBM binding z-score,[9],2.47
CCTCGCAGGCCAGGGTCACTCAAGCATTTCGCTT,PBM binding z-score,[1],2.71
same,PBM binding z-score,[2],2.93
same,PBM binding z-score,[3],2.2
same,PBM binding z-score,[4],0.363
same,PBM binding z-score,[5],3.06
same,PBM binding z-score,[6],2.84
same,PBM binding z-score,[7],1.2
same,PBM binding z-score,[8],2.41
same,PBM binding z-score,[9],1.43
TCGAGTAGGTGAGGGGCATTCAGAATGGCGTCGA,PBM binding z-score,[1],0.716
same,PBM binding z-score,[2],-0.0952
same,PBM binding z-score,[3],-0.106
same,PBM binding z-score,[4],0.0823
same,PBM binding z-score,[5],0.442
same,PBM binding z-score,[6],0.268
same,PBM binding z-score,[7],-0.559
same,PBM binding z-score,[8],-0.0355
same,PBM binding z-score,[9],-0.687
CTCGAAAGGTCGGTTGAGGGGAGTATACGGATAA,PBM binding z-score,[1],1.86
same,PBM binding z-score,[2],2.44
same,PBM binding z-score,[3],2.58
same,PBM binding z-score,[4],0.704
same,PBM binding z-score,[5],2.14
same,PBM binding z-score,[6],4
same,PBM binding z-score,[7],-0.23
same,PBM binding z-score,[8],1.24
same,PBM binding z-score,[9],0.528
CCTACTGGGCCAAAAAGGTCATTTATGCCGATAA,PBM binding z-score,[1],4.03
same,PBM binding z-score,[2],4.11
same,PBM binding z-score,[3],3.43
same,PBM binding z-score,[4],0.766
same,PBM binding z-score,[5],4.35
same,PBM binding z-score,[6],2.85
same,PBM binding z-score,[7],0.395
same,PBM binding z-score,[8],4.44
same,PBM binding z-score,[9],2.46
ACTCGGAGGACGAAGGTCAGAGCTACGCCAGTGA,PBM binding z-score,[1],2.86
same,PBM binding z-score,[2],2.9
same,PBM binding z-score,[3],2.48
same,PBM binding z-score,[4],0.315
same,PBM binding z-score,[5],2.01
same,PBM binding z-score,[6],1.64
same,PBM binding z-score,[7],-0.396
same,PBM binding z-score,[8],1.15
same,PBM binding z-score,[9],0.109
ATCTCTAGGTAACCAGTTCAGTGAAAGAGAGGAC,PBM binding z-score,[1],1.05
same,PBM binding z-score,[2],0.822
same,PBM binding z-score,[3],0.768
same,PBM binding z-score,[4],0.358
same,PBM binding z-score,[5],0.791
same,PBM binding z-score,[6],1.35
same,PBM binding z-score,[7],1.18
same,PBM binding z-score,[8],1.16
same,PBM binding z-score,[9],1.35
